Some structures have more than one record in an assay (separate samples or runs), and their calls can disagree. Active and inactive are the calls of the source. How the source made its calls: active means hit-call score of the fitted dose curve at least 0.9, where 1 is the maximum; inactive means score below 0.9.
What follows are compounds tested on Thrombomodulin, THBD (gene 7056) (assay: BSK_3C_Thrombomodulin: BioMAP Diversity Plus: 3C Assay for Thrombomodulin Biomarker Activity (AID 2283029)). Conditions: primary human endothelial cells (HUVEC); actives raise or lower the signal.
Procedure: BSK_3C is a cell-based, multiplexed-readout assay that uses umbilical vein endothelium, a human vascular primary cell, with measurements taken at 24 hours after chemical dosing in a 96-well plate.BSK_3C_Thrombomodulin is an assay component measured in the BSK_3C assay. It measures Thrombomodulin antibody related to regulation of gene expression using ELISA technology.Data from the assay component BSK_3C_Thrombomodulin was analyzed into 1 assay endpoint. This assay endpoint, BSK_3C_Thrombomodulin, was analyzed with bidirectional fitting relative to DMSO as the negative control and baseline of activity. Using a type of binding reporter, gain or loss-of-signal activity can be used to understand changes in the signaling as they relate to the gene THBD. Furthermore, this assay endpoint can be referred to as a primary readout, because this assay has produced multiple assay endpoints where this one serves a signaling function. To generalize the intended target to other relatable targets, this assay endpoint is annotated to the gpcr intended target family, where the subfamily is rhodopsin-like receptor.
The levels of cell surface (or secreted, indicated by the prefix "s") biomarker endpoints were measured by ELISA. Overt cytotoxicity to cells in confluent adherent cultures (all systems other than the BT system) was assessed by measuring total protein levels using sulforhodamine B (SRB) staining in parallel cultures at the time of biomarker measurements, indicated as SRB endpoints. For proliferation assays for adherent cell types, individual cell types are cultured at sub-confluence and relative cell numbers quantified by SRB staining at time points optimized for each system (48 h: 3C and CASM3C systems; 72 h: BT and HDF3CGF systems; 96 h: SAg system). SRB was performed by staining cells with 0.1% SRB after fixation with 10% TCA and reading wells at 560 nm.Viability and proliferation of PBMC (T cells) was quantified by Alamar Blue reduction for the SAg and BT systems. For PBMC viability (referred to as PBMC Cytotoxicity within the assay endpoint names), cells were plated (75,000/well in a 96-well plate) and then chemical samples added for 1 h before addition of activators, SEB and TSST-1 (20 ng/mL final concentration each). Cells were incubated for 90 h. Then, Alamar Blue (20 uL/well) (Invitrogen, Cat DAL1100) was added for 6 h, and the plates were read with a fluorescence microplate reader at 546/580 nm (excitation/emission). For PBMC proliferation, cells were plated and activated as above but incubated for only 16 h prior to addition of Alamar Blue. Plates were read after 6 h.

Structure (SMILES)	outcome	AC50
Nc1ccn([C@@H]2O[C@H](CO)[C@@H](O)[C@@H]2O)c(=O)n1	inactive	
Cc1cccc(O)c1C	inactive	
OCCNCCO	inactive	
CCCCOC(=O)c1ccccc1	inactive	
Cc1ccc(S(=O)(=O)NC(=O)NN2CCCCCC2)cc1	inactive	
CC(=O)c1ccccc1	inactive	
NCC(F)(F)C(F)(F)C(F)(F)C(F)(F)F	inactive	5.95 µM (active)
O=C1CN(N=Cc2ccc([N+](=O)[O-])o2)C(=O)N1	inactive	
CCCOc1ccc(S(=O)(=O)N2CCN(CC)CC2)cc1-c1nc2c(CC)n(Cc3ccccn3)nc2c(=O)[nH]1	inactive	
Cc1ncc([C@@H](CCCCCCc2ccc3c(n2)NCCC3)CC(=O)O)cn1	inactive	
CC(C)C(=O)Nc1ccc([N+](=O)[O-])c(C(F)(F)F)c1	inactive	
NC(=O)N1c2ccccc2C=Cc2ccccc21	inactive	
CCCCCCCC1CCC(=O)O1 (stereo not given)	inactive	
CC(C)c1nnc2ccc(-c3ocnc3-c3cc(F)ccc3F)cn12		0.451 µM (active)
OC(O)(C(F)C(O)(O)C(F)(F)F)C(F)(F)F	inactive	
CC[C@H](C)C(=O)O[C@H]1C[C@H](O)C=C2C=C[C@H](C)[C@H](CC[C@@H](O)C[C@@H](O)CC(=O)O)[C@H]21	inactive	
O=S1(=O)CCCO1	inactive	
OC(CCl)CCl	inactive	
c1ccc(C(O[C@@H]2CCCN(CCc3ccc4c(c3)OCO4)C2)c2ccccc2)cc1	inactive	
Cn1c(=O)c2[nH]cnc2n(C)c1=O	inactive	

Structure (SMILES)	outcome	AC50
O=C(O)c1cccc(C(=O)O)c1	inactive	
NC(N)=O	inactive	
CCOc1ccc2[nH]cc(C(=O)NCc3ccccc3)c(=O)c2n1	inactive	
C=CCc1cc(S(=O)(=O)c2ccc(O)c(CC=C)c2)ccc1O	inactive	
CCCc1ccccc1	inactive	
OC[C@H]1O[C@@H]2O[C@H]3[C@H](O)[C@@H](O)[C@@H](O[C@H]4[C@H](O)[C@@H](O)[C@@H](O[C@H]5[C@H](O)[C@@H](O)[C@@H](O[C@H]6[C@H](O)[C@@H](O)[C@@H](O[C@H]7[C@H](O)[C@@H](O)[C@@H](O[C@H]1[C@H](O)[C@H]2O)O[C@@H]7CO)O[C@@H]6CO)O[C@@H]5CO)O[C@@H]4CO)O[C@@H]3CO	inactive	
C=CN1CCCC1=O	inactive	
FC(F)(F)C(F)(F)C(F)(F)C(F)(F)C(F)(F)C(F)(F)I	inactive	
OCCC(F)(F)C(F)(F)C(F)(F)C(F)(F)F	inactive	
CNC(C)=O	inactive	
FC(F)(F)COC(OCC(F)(F)F)OCC(F)(F)F	inactive	
O=C(O)[C@H](O)[C@@H](O)C(=O)O	inactive	
COS(C)(=O)=O	inactive	
NC(=O)N(O)[C@@H]1COc2cc(OCc3ccccc3)ccc21	inactive	
NNC(=O)c1ccncc1	inactive	
Cn1cc[nH]c1=S	inactive	
CCCCCCOC(=O)CC(CC(=O)OCCCCCC)(OC(=O)CCC)C(=O)OCCCCCC	inactive	
NC(=O)NN=Cc1ccc([N+](=O)[O-])o1	inactive	
O=S(=O)(O)CCC(F)(F)C(F)(F)C(F)(F)C(F)(F)C(F)(F)C(F)(F)F	inactive	

Reference: PubChem BioAssay (EPA / NIEHS)
